Compounds with a hit are over-represented: about 2.6% of the library has one in this group of screens.
TPT1 inh: C. albicans TPT1 enzyme inhibition; 300,000 tested, 0.81% active; recombinant caTPT1, FP RNA substrate dephosphorylation; inhibition, % at 5 µM;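 active = inhibition above the mean of all tested compounds plus 3 SD, set per screening campaign, cut at about 24% in these data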;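 note: plate controls were DMSO alone for no effect and ferristatin control at 100 nM for full effect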
CRFR2-BP antag: CRF-BP/CRF-R2 complex antagonism. 350,000 tested, 0.59% active. inhibition, % at 11.8 µM. AID 588475. HEK293 CRF-R2/CRF-BP, CRF-induced calcium fluorescence;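 active = inhibition of the ligand-induced calcium signal above about 50% at the single tested concentration, limit read from the data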
Myeloid diff MLP: myeloid differentiation induction; ER-HoxA9 myeloid progenitors, lysozyme-GFP differentiation, flow cytometry; calls only at 10 µM; 360,000 tested, 1% active;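 active = normalized GFP-positive differentiation at or above the plate's own cutoff, the solvent-only control mean plus 3 SD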;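 note: cells exposed to compound for four days before flow analysis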
CRFR2-BP ag: CRF-BP/CRF-R2 complex agonism; HEK293 CRF-R2/CRF-BP, calcium dye fluorescence (FLIPR); percent of saturating CRF peptide response; activation, % at 13.2 µM; 350,000 tested, 0.46% active;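 active = activation of at least 50%, plus an integration ratio under a set limit after plate pattern correction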;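 note: plate controls were neutral control wells without compound for no effect and CRF at EC100 for full effect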
IDE cell activ: IDE (human) activation, cell-based; P14735; HEK cells, FAbeta-B cleavage, fluorescence polarization; 0% vehicle, 100% cell-free pure enzyme wells; activation, % at 5.96 µM; 340,000 tested, 0.073% active; AID 493087;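 active = activation above the mean of all tested compounds plus 3 SD, set per screening campaign, cut at about 17% in these data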
Target sequence (P14735 whole entry, looked up): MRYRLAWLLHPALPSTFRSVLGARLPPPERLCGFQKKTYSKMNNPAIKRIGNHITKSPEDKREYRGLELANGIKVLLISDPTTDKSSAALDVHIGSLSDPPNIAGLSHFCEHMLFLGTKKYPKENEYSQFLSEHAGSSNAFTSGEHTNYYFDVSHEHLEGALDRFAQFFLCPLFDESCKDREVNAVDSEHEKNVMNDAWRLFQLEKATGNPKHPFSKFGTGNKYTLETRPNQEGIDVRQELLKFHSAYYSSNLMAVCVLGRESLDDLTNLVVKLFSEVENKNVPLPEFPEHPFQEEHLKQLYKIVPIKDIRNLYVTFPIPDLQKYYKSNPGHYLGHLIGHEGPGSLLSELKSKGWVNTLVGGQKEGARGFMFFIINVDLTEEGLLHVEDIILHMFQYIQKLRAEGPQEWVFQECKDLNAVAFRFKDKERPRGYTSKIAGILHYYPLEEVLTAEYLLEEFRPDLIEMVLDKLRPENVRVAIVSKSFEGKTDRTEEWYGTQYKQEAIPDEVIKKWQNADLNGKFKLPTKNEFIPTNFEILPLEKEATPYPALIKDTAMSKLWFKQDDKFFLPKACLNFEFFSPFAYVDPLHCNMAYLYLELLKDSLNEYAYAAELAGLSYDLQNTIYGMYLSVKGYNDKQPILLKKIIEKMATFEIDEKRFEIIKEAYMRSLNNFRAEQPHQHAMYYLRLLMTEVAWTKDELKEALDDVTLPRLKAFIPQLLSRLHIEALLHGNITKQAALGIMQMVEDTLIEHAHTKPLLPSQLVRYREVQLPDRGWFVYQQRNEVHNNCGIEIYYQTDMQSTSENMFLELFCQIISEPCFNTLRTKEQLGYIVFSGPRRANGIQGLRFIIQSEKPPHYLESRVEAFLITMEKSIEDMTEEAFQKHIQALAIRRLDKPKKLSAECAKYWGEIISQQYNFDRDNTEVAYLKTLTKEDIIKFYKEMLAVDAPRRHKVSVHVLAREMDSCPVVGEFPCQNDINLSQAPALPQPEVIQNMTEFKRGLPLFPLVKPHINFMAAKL
IDE inh: inhibitors of human insulin-degrading enzyme in cells | P14735 | HEK cells, FAbetaB cleavage, fluorescence polarization | inhibition, % at 5.59 µM | 320,000 tested, 0.41% active;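 active = percent inhibition above the average of all tested compounds plus 3 SD, set per screening campaign, cut at about 16% in these data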;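 note: IDE supplied by intact live HEK cells; FP after avidin binding of uncleaved biotin substrate so inhibition keeps polarization high; 0% = DMSO wells and 100% = 60 µM reference IDE inhibitor Ii1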
Active calls of the source: *.

For Cc1ccc(CNC(=O)CNC(=O)c2c(C)nn(C)c2Cl)cc1 the results were TPT1 inh -1, CRFR2-BP antag 3, Myeloid diff MLP inactive, CRFR2-BP ag 1, IDE cell activ 2 and IDE inh 2.
Screening CC1CC(C)CN(CC(=O)c2c[nH]c3ccccc23)C1 (centres undefined) returned TPT1 inh 17, CRFR2-BP antag -4, Myeloid diff MLP active, CRFR2-BP ag 5, IDE cell activ 2 and IDE inh 8.
`COc1ccc(NC(=O)CCN2CCCCCC2)cc1` gave TPT1 inh 6, CRFR2-BP antag 80*, Myeloid diff MLP inactive, CRFR2-BP ag 0, IDE cell activ 5 and IDE inh 4.
CCc1ccc(C(C)NC(=S)NC2CCCCC2)cc1 (centres undefined) was read as CRFR2-BP antag 71*, Myeloid diff MLP inactive, CRFR2-BP ag 5 and IDE cell activ -6.
`C/C(=N\Nc1ccc(C(=O)O)cc1)c1ccc(S(=O)(=O)NCc2ccco2)cc1` gave TPT1 inh 5, CRFR2-BP antag -15, Myeloid diff MLP inactive, CRFR2-BP ag 1, IDE cell activ -3 and IDE inh 1.
For CN(C)c1ccc(C=c2c3cc(O)ccc3n3c2cc(-c2ccccc2)[n+]3C)cc1 the results were CRFR2-BP antag 14, Myeloid diff MLP active, CRFR2-BP ag -5 and IDE cell activ -5.
For CCN(c1cccc(C)c1)c1nc2ccsc2c(=O)s1 the results were TPT1 inh 2, CRFR2-BP antag 70*, Myeloid diff MLP inactive, CRFR2-BP ag -6, IDE cell activ 6 and IDE inh 2.
Cc1cc(Cl)c(C)c(S(=O)(=O)N2CCN(CC(=O)N3CCOCC3)CC2)c1Cl was read as CRFR2-BP antag -2, Myeloid diff MLP active, CRFR2-BP ag 1, IDE cell activ 2 and IDE inh 2.
Screening Cc1ccc2cc3c(N)c(C(=O)N4CC(=O)Nc5ccccc54)sc3nc2c1 returned TPT1 inh 34* and IDE inh -2.
Screening Cc1cc(C)c(CC(=O)c2ccccc2)c(C)c1 returned CRFR2-BP antag 19, Myeloid diff MLP inactive, CRFR2-BP ag 1 and IDE cell activ 1.
For O=C(O)C1C2C=CC(C2)C1C(=O)NCCc1cccc(Cl)c1 (centres undefined) the results were TPT1 inh -1, CRFR2-BP antag 50*, Myeloid diff MLP inactive, CRFR2-BP ag 1, IDE cell activ -3 and IDE inh -2.
`CCCn1c(=O)c(C(=O)NNC(=O)c2ccccc2Cl)c(O)c2ccccc21` gave TPT1 inh -1, CRFR2-BP antag 4, Myeloid diff MLP inactive, CRFR2-BP ag 66*, IDE cell activ 0 and IDE inh -4.
Screening Cn1nc(-c2ccc(C(=O)Nc3ccc(F)cc3)cc2)c2ccccc2c1=O returned TPT1 inh -1, CRFR2-BP antag -14, Myeloid diff MLP inactive, CRFR2-BP ag 2 and IDE inh 4.
For Cc1cccc(NC(=O)CN2CCN(C(=O)c3cc(C4CC4)nn3-c3ccccc3)CC2)c1C the results were CRFR2-BP antag -14, Myeloid diff MLP active and CRFR2-BP ag 0.
Screening CCCN1CCc2c(sc3nc(SCC)n(-c4ccccc4)c(=O)c23)C1 returned CRFR2-BP antag -1, Myeloid diff MLP active, CRFR2-BP ag 3 and IDE cell activ -7.
For O=C1c2cccc3c(O)ccc(c23)C(=O)N1c1ccc(Cl)cc1 the results were TPT1 inh -14, CRFR2-BP antag -140, Myeloid diff MLP inactive, CRFR2-BP ag 202, IDE cell activ 52* and IDE inh -32.
O=C(Nc1c2c(nn1-c1ccc([N+](=O)[O-])cc1)CS(=O)(=O)C2)c1ccco1 was read as TPT1 inh -3, CRFR2-BP antag -8, Myeloid diff MLP inactive, CRFR2-BP ag 2, IDE cell activ 1 and IDE inh 6.
`O=C1C=CC(=O)N1c1ccc2c(c1)Cc1cc(F)ccc1-2` gave CRFR2-BP antag -4, Myeloid diff MLP inactive, CRFR2-BP ag 3 and IDE cell activ -31.
Cc1ccc(N(C(=O)CNC(=O)c2ccco2)C(C(=O)NC2CCCC2)c2cccnc2)c(C)c1 (centres undefined) was read as TPT1 inh -1, CRFR2-BP antag -15, Myeloid diff MLP active, CRFR2-BP ag 0, IDE cell activ 4 and IDE inh -5.
For CCOCCCNC(=S)Nc1ccc(S(N)(=O)=O)cc1 the results were TPT1 inh -5, CRFR2-BP antag 2, Myeloid diff MLP inactive, CRFR2-BP ag -1, IDE cell activ 1 and IDE inh 1.
COc1ccc(-n2cccc2/C=C2\C(=N)N3N=C(C(C)C)SC3=NC2=O)cc1 was read as TPT1 inh 5, CRFR2-BP antag 1, Myeloid diff MLP inactive, CRFR2-BP ag -1, IDE cell activ 1 and IDE inh 0.
`CC(C)Oc1ccc(CNC(=S)Nc2ccccc2)cc1Cl` gave TPT1 inh -3, CRFR2-BP antag 14, Myeloid diff MLP inactive, CRFR2-BP ag 0, IDE cell activ 6 and IDE inh 5.
CCC1(CC)NC(=O)N(CC(=O)OCC(=O)Nc2cc(OC)ccc2OC)C1=O was read as CRFR2-BP antag 12, Myeloid diff MLP inactive, CRFR2-BP ag -2, IDE cell activ 4 and IDE inh 0.
For CCn1cc(C(=O)NCC(OC)OC)c(=O)c2cc(S(=O)(=O)N3CCC(C)CC3)ccc21 the results were TPT1 inh 1, CRFR2-BP antag -11, Myeloid diff MLP active, CRFR2-BP ag 0, IDE cell activ 1 and IDE inh 7.
`COc1ccc(C(=O)c2oc3ccc(OC)cc3c2N)cc1` gave TPT1 inh 0, CRFR2-BP antag -28, Myeloid diff MLP inactive, CRFR2-BP ag 0, IDE cell activ -2 and IDE inh 1.
Screening O=C(Nc1cccnc1)c1ccc2nc(-c3ccccc3)c(-c3ccccc3)nc2c1 returned TPT1 inh 0, CRFR2-BP antag -21, Myeloid diff MLP active, CRFR2-BP ag -3, IDE cell activ 4 and IDE inh -2.
Screening CN(C(=O)c1cccc(NC(=O)Cc2cccc(NC(=O)C3CCCN(C(=O)c4ccccc4)C3)c2)c1)C1CCC1 (centres undefined) returned CRFR2-BP antag 9, Myeloid diff MLP inactive, CRFR2-BP ag 0 and IDE cell activ -1.
O=C(O)C1C2C=CC(O2)C1C(=O)Nc1ccc(S(=O)(=O)Nc2ccccc2)cc1 (centres undefined) was read as TPT1 inh 0, CRFR2-BP antag 54*, Myeloid diff MLP inactive, CRFR2-BP ag 0, IDE cell activ -23 and IDE inh 11.
Cc1ccc(C)c(N/C=C(\C#N)c2nc3ccccc3o2)c1 was read as TPT1 inh 0, CRFR2-BP antag -18, Myeloid diff MLP inactive, CRFR2-BP ag 8, IDE cell activ 0 and IDE inh -4.

Screening results from PubChem.
